This assay concerns the target Serine/threonine-protein kinase mTOR (Homo sapiens) (UniProt P42345). As to conditions: at 10 µM.
For `Cc1ccc(NC2=CC(=O)c3sc(C)nc3C2=O)cc1`, the residual activity (commonly the signal under treatment as a percentage of the control signal) came to 86%. Turning to `O=C1Nc2ccccc2/C1=C1/Nc2ccccc2/C1=N\OCCC(O)CO` (configuration not stated), the residual activity was 110%. Take `CC(C)n1cnc2/c(=N/c3cccc(Cl)c3)nc(NCCO)[nH]c21`: the residual activity was determined as 101%.

In the case of `N#C/C(=C(\N)Sc1ccc(N)cc1)c1ccccc1C(F)(F)F`, the residual activity was found to be 79%.

For the compound `CC#CC(=O)Nc1cc2c(Nc3ccc(F)c(Cl)c3)ncnc2cn1`, the residual activity was determined as 92%. Next, `Cn1nc2c3c(cccc31)C(=O)c1ccccc1-2`: 66%; `CO[C@H]1C[C@@H]2CC[C@@H](C)[C@@](O)(O2)C(=O)C(=O)N2CCCC[C@H]2C(=O)O[C@H]([C@H](C)C[C@@H]2CC[C@@H](O)[C@H](OC)C2)CC(=O)[C@H](C)/C=C(\C)[C@@H](O)[C@@H](OC)C(=O)[C@H](C)C[C@H](C)/C=C/C=C/C=C/1C`: 4%; `c1ccc2c(-c3ccncc3)c[nH]c2c1`: 110%.

For `O=C1Nc2ccc(Br)cc2/C1=C\c1cc2c([nH]1)CCCC2`, the residual activity turned out to be 103%. The value for `Cc1nc(-c2ccccc2)c(-c2ccncc2)o1` was 94%; that for `c1ccc(-c2n[nH]c3c2oc2ccccc23)cc1` was 72%. With `O=C1NC(=O)c2c1c1c3ccccc3[nH]c1c1[nH]c3cc(Br)ccc3c21`, the residual activity stood at 113%. As to `CCN(CC)C(=O)c1ccc(Nc2nc(OCC3CCCCC3)c3nc[nH]c3n2)cc1`, the residual activity was 55%.

For `Nc1n[nH]c2nnc(-c3c(-c4ccccc4)nn4ccccc34)cc12`, the residual activity stood at 87%. Next, `Cc1nc2cc3nc(-c4cccs4)cnc3cc2n1C`: 84%; `COc1cccc(-c2cc(=O)c3ccccc3o2)c1N`: 51%; `Oc1ccc(-c2nc(-c3ccc(F)cc3)c(-c3ccncc3)[nH]2)cc1`: 90%.

(Values after ChEMBL document CHEMBL2218924, “A broad activity screen in support of a chemogenomic map for kinase signalling research and drug discovery” (Biochem J, 2013).)
